The record followed here is PubChem BioAssay AID652031 (The Scripps Research Institute Molecular Screening Center, 2013).

Hit rate of the full screen: of about 16,000 compounds, about 70 (0.4%) were called active. No stated cut-off is given here; in the data, active means inhibition above about 50%; inactive means the rest. What follows is part of a selection rich in actives, with near analogues and random picks from the rest.

In this test the target is Kappa-type opioid receptor (Homo sapiens) (UniProt P41145). Kind of test: antagonists of human kappa opioid receptor OPRK1, Maybridge library (AID 652031). The conditions noted are these: OPRK1 cells, antagonist mode, fluorescence readout; at 9 µM; hits give high values.
Sequence of Kappa-type opioid receptor (Homo sapiens) (P41145 whole entry, looked up): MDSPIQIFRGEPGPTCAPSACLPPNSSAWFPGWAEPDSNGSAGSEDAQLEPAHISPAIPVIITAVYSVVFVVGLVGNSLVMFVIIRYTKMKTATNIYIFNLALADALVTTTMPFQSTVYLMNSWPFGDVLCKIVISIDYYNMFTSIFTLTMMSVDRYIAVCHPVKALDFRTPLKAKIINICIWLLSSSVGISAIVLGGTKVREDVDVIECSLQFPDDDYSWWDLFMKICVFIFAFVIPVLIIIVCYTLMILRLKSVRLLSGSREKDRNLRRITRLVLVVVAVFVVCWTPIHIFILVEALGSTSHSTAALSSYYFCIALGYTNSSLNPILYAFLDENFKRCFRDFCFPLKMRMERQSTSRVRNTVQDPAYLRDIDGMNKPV
Usually inhibition stands for the drop in the measured response relative to a control, in per cent. For the molecule `O=[N+]([O-])c1ccc(CSc2nnc(-c3ccncc3)o2)cc1`, the inhibition is -7.8% (inactive).
With `O=S(=O)(CCSc1ccccc1NS(=O)(=O)c1cccs1)c1ccc(Cl)cc1` the figure was -16.4% (inactive); with `O=C(O)CCC(=O)Nc1ccc2c(c1)OCCCO2`, 8.3% (inactive).
Consider `COC(=O)c1cccc(CSc2ncccc2C(=O)O)c1`, for which the inhibition is 15.2% (inactive).
For the molecule `O=C(NCc1ccc(F)cc1F)c1cc(C(F)(F)F)cc(C(F)(F)F)c1`, the inhibition is 2.1% (inactive).
With `CSc1nc(-n2nc(C)cc2C)nc(-c2ccco2)c1C#N` the figure was -17.5% (inactive); with `CC(C)(C)C(=O)NNC(=O)c1ccc(Oc2ccc(C3SCCS3)cc2)o1`, 30.1% (inactive); with `O=c1o[nH]c(-c2ccccc2)c1N=Nc1c(F)cccc1Cl`, 4.9% (inactive).
Then `FC(F)(F)c1ccc(-n2cn[nH]c2=S)cc1`, with -0.4% (inactive); and `Cc1noc(C)c1C(=O)N1CCOCC1`, with 0.6% (inactive); and `Cc1ccc(S(=O)(=O)NNC(=O)CCc2nc(-c3ccc(Cl)cc3)no2)cc1`, with -5.8% (inactive).
With `CCOC(=O)/C(C#N)=C/NNc1c(C)csc1C(=O)OC` the figure was 8.8% (inactive).
For `CCOc1c(N2CCCCC2)c(=O)c1=O`, the inhibition is 13.6% (inactive).
With `O=C(Nc1ccc(OCc2ccccc2)cc1)Nc1ccc2c(c1)C(=O)OC2` the figure was -8.9% (inactive); with `Cc1ccc(Oc2c(C)[nH]c(=S)[nH]c2=O)cc1`, -1.2% (inactive).
Then `CC(=O)OCc1ccc(COC(C)=O)c(OC(C)=O)c1OC(C)=O`, with -15.9% (inactive); and `CC(C)c1ccc(N2C(=O)/C(=C\c3ccc(-c4ccc([N+](=O)[O-])cc4)o3)SC2=S)cc1`, with 8.3% (inactive); and `O=C(c1ccc(Oc2ccc(Cl)cc2)c([N+](=O)[O-])c1)N1CCCC1`, with 4.1% (inactive).
Then `CNC(=O)c1ccccc1I`, with -1.2% (inactive).
Consider `CC(C)S(=O)(=O)c1cscc1N/C=C(/C#N)C(=O)C1CC1`, for which the inhibition was 14.8% (inactive).
With `CSc1sc(C(N)=O)cc1C#N` the figure was 6.9% (inactive).
Then `CCCN(CCC)S(=O)(=O)c1ccc(C(=O)Oc2c(C)cccc2OC)cc1`, with -3.1% (inactive); and `COc1ccccc1N1CCN(C/C(N)=N/O)CC1`, with -2.8% (inactive).
With `O=C(CSc1nnc(-c2ccncc2)o1)N1CCc2ccccc21` the figure was -5.6% (inactive); with `CCCc1nc(N)ncc1C(=O)OCC`, -2.5% (inactive).
For `Cc1nc2c(ncn2-c2ccccc2)c(=O)n1NC(=O)CN1CCCC1`, the inhibition is 1.8% (inactive).
Then `O=C(NCc1cccnc1)c1ccccc1NC(=O)c1c(F)cccc1F`, with -15.7% (inactive); and `Cc1nn(-c2ccccc2)nc1C(=O)Nc1nnc(C2CC2)s1`, with 8.4% (inactive); and `N#C/C(=C\C=C\c1ccccc1)c1nc2ccccc2[nH]1`, with 13.4% (inactive).
With `O=c1oc(/C=C/c2ccccc2)nc2ccccc12` the figure was -41.1% (inactive); with `O=c1[nH]cc(Br)c(=O)[nH]1`, 6.1% (inactive); with `CC(C)CCOS(=O)(=O)c1ccc2c(c1)Cc1cc(S(=O)(=O)OCCC(C)C)ccc1-2`, -2.5% (inactive).
With `CC(CC(=O)O)Oc1ccc(Cl)cc1[N+](=O)[O-]` (stereo not given) the figure was -0.1% (inactive).
Regarding `N#Cc1cn(-c2cccc(C(F)(F)F)c2)c(=O)n(Cc2ccc(Cl)cc2)c1=O`, the inhibition was -10.4% (inactive).
With `CN(C(=O)Nc1ccc(Cl)cc1)n1cnc2ccccc2c1=O` the figure was -1.9% (inactive); with `O=C(O)C1CCC1C(=O)Nc1nnc(C2CC2)s1` (stereo not given), 7.5% (inactive); with `Cn1cnnc1SCC(=O)Nc1cc(C(F)(F)F)cc(C(F)(F)F)c1`, 0.9% (inactive).
With `O=C(N/N=C/c1cccs1)C(=O)Nc1ccc(Cl)c(Cl)c1` the figure was -4.8% (inactive); with `CCOC(=O)N1CCN(CC(O)COc2ccc(OC(F)(F)F)cc2)CC1` (stereo not given), 3.6% (inactive).
For `CCOC(=O)c1cc(C)n(-c2cccc([N+](=O)[O-])c2)c1-c1ccccc1`, the inhibition is -0.8% (inactive).
Take `O=C(NCc1ccc2c(c1)OCO2)c1sccc1Br`: the inhibition was -14.9% (inactive).
Then `Cc1cc(NC(=O)c2cc(-c3ccccc3)c(C(F)(F)F)s2)no1`, with -1.6% (inactive); and `N#Cc1c(C2CCCCC2)[nH]c(=S)[nH]c1=O`, with -2.7% (inactive).
On to `COC(=O)c1ccc(/C=C2\C(=O)Nc3ccccc32)n1-c1ccc(F)cc1`, for which the inhibition is 84.7% (active).
With `OC(CNCc1ccc2c(c1)OCO2)COc1ccccc1` (stereo not given) the figure was -20.1% (inactive).
